Reference: PubChem BioAssay (Tox21)
Where “and” joins values, the source holds several entries; their conditions need not be identical. Identical values can stand only once. Calls of active or inactive are those of the source. Where a call stands in place of a potency, no number is given. Calls come from the whole dose curve.

Assay: G protein-coupled receptor (GPCR) small molecule agonists, calcium flux assay: HEK293 wild type cell line counter screen (AID 1920065)
Conditions: HEK293 WT calcium flux, fluorescence, agonist mode; series mostly up to 57.6 µM
Source text: U.S. Tox21 Program National Center for Advancing Translational Sciences [NCATS] Division of Preclinical Innovation [DPI] U.S. Environmental Protection Agency [EPA] National Institutes of Environmental Health Sciences [NIEHS] National Toxicology Program [NTP] U.S. Food and Drug Administration [FDA] Assay overview: The increased intracellular calcium release that occurred upon G protein-coupled receptor (GPCR) activation led to the frequent use of calcium flux assays to detect GPCR activation. For the purpose of studying and screening compounds that may activate GPCR, receptor-overexpressing models were typically generated using Hek293 wild-type (WT) cells. In order to eliminate the compounds that may have induced calcium release for non-specific activation, a counter-assay utilizing calcium flux on Hek293 WT cells was performed. The data were formulated in order to serve as a control for any calcium flux detection utilizing Hek293 cells with either GPCR overexpression or gene modification. The procurement of Hek293 WT cells from ATCC. Fluorescence intensity can be utilized to determine the activation of the compound in a calcium flux assay. As a counter control, this cell line was utilized to screen the Tox21 10K compound library.
Assay Protocol Summary: Hek293 cells were dispensed at 1500cells/4uL/well in 1536-well black wall/clear bottom plates using a multidrop dispenser. After the assay plates were incubated at a 37 C/5% CO2 incubator for 18 hours, 4 uL of Calcium Dye Solution was added to each well. The plates were incubated at 37 C for 1 hour. For agonist mode, 23 nL of compounds dissolved in DMSO, positive control (ATP) or DMSO only was transferred to the assay plate by a pin tool station. The fluorescence intensity in the plates was measured using FDSS 7000EX kinetic plate reader with a filter set of Ex/Em=480/540 for 3 min at 1 sec intervals. Each test compound was measured at 15 concentrations and in triplicates.
Potency is the fitted concentration of half-maximal effect.

**Q.** With `NC(=O)N1c2ccccc2C=Cc2ccccc21` as the molecule, how does the Potency read?
**A.** The Potency was “inactive”.

**Q.** Which Potency does the source give for `CC1=CC(C)(C)Nc2ccccc21` here?
**A.** Its Potency is “inactive”.

**Q.** Which Potency does the source give for `CC(=O)CCC(=O)O` here?
**A.** The Potency was “inactive”.

**Q.** With `CCCCCCCCO` as the molecule, how does the Potency read?
**A.** The Potency was “inactive”.

**Q.** For `O=C1CCc2ccccc2O1`, which Potency is on record?
**A.** The Potency was “inactive”.

**Q.** With `CC(CCO)CC(C)(C)C` (stereo not given) as the molecule, how does the Potency read?
**A.** Its Potency is “inactive”.

**Q.** For `O=c1ccc2ccccc2o1`, which Potency is on record?
**A.** The Potency was “inactive”.

**Q.** Which Potency does the source give for `OCCOCCOCCO` here?
**A.** Its Potency is “inactive”.

**Q.** For `NNCCc1ccccc1`, which Potency is on record?
**A.** The Potency was “inactive”.

**Q.** With `Cc1cc(C2(c3cc(C)c(O)cc3C)OS(=O)(=O)c3ccccc32)c(C)cc1O` as the molecule, how does the Potency read?
**A.** Its Potency is “inactive”.

**Q.** With `Nc1ccc(O)c(C(=O)O)c1` as the molecule, how does the Potency read?
**A.** The Potency was “inactive”.

**Q.** For `CCCCCCCCCCCCN`, which Potency is on record?
**A.** Its Potency is “inactive”.

**Q.** Which Potency does the source give for `C=CCOC(=O)c1ccccc1C(=O)OCC=C` here?
**A.** The Potency was “inactive”.

**Q.** For `Nc1cc(Cl)c(N)c(Cl)c1`, which Potency is on record?
**A.** The Potency was “inactive”.

**Q.** For `C#C[C@]1(O)CC[C@H]2[C@@H]3CCc4cc(OC)ccc4[C@H]3CC[C@@]21C`, which Potency is on record?
**A.** Its Potency is “inactive”.

**Q.** With `c1ccc(Nc2ccccc2)cc1` as the molecule, how does the Potency read?
**A.** The Potency was “inactive”.

**Q.** Which Potency does the source give for `Cc1ccc([N+](=O)[O-])cc1N` here?
**A.** Its Potency is “inactive”.

**Q.** For `O=C(OCc1ccccc1)c1ccccc1O`, which Potency is on record?
**A.** Its Potency is “inactive”.

**Q.** Which Potency does the source give for `CCCCCCC(C)O` (stereo not given) here?
**A.** Its Potency is “inactive”.

**Q.** For `Oc1ccc(O)cc1`, which Potency is on record?
**A.** The Potency was “inactive”.

**Q.** With `Nc1ccc(S(=O)(=O)c2ccc(N)cc2)cc1` as the molecule, how does the Potency read?
**A.** Its Potency is “inactive”.

**Q.** For `CCO[Si](CCCNC(N)=O)(OCC)OCC`, which Potency is on record?
**A.** The Potency was “inactive”.

**Q.** For `C[C@H]1C[C@H]2[C@@H]3CCC4=CC(=O)C=C[C@]4(C)[C@@]3(F)[C@@H](O)C[C@]2(C)[C@@]1(O)C(=O)CO`, which Potency is on record?
**A.** Its Potency is “inactive”.

**Q.** With `OC[C@]1(O)OC[C@@H](O)[C@H](O)[C@@H]1O` as the molecule, how does the Potency read?
**A.** Its Potency is “inactive”.

**Q.** With `O=C1O[C@H]([C@H](O)CO)C(O)=C1O` as the molecule, how does the Potency read?
**A.** The Potency was “inactive”.

**Q.** With `C[C@]12C=CC(=O)C=C1CC[C@@H]1[C@@H]2[C@@H](O)C[C@@]2(C)[C@H]1CC[C@]2(O)C(=O)CO` as the molecule, how does the Potency read?
**A.** Its Potency is “inactive”.

**Q.** For `O=C(O)C(=O)O`, which Potency is on record?
**A.** Its Potency is “inactive”.

**Q.** For `O=C1OC2(c3ccccc31)c1cc(I)c(O)c(I)c1Oc1c2cc(I)c(O)c1I`, which Potency is on record?
**A.** Its Potency is 39 µM (active) and 22.1 µM (active) and 19 µM (active).

**Q.** For `O=c1oc(=O)c2cc3c(=O)oc(=O)c3cc12`, which Potency is on record?
**A.** Its Potency is “inactive”.

**Q.** With `Oc1ccc(Cl)cc1Cc1cc(Cl)ccc1O` as the molecule, how does the Potency read?
**A.** The Potency was “inactive”.

**Q.** Which Potency does the source give for `NNc1ccc(C(=O)O)cc1` here?
**A.** The Potency was “inactive”.

**Q.** With `CC(=O)OCc1ccc2c(c1)OCO2` as the molecule, how does the Potency read?
**A.** The Potency was “inactive”.

**Q.** Which Potency does the source give for `CCCCCCC(=O)O` here?
**A.** Its Potency is “inactive”.

**Q.** Which Potency does the source give for `CN(C)CCN(Cc1cccs1)c1ccccn1` here?
**A.** The Potency was “inactive”.

**Q.** For `CCCCCCCCC(=O)O`, which Potency is on record?
**A.** Its Potency is “inactive”.

**Q.** With `CCC(C)(O)CCCC(C)C` (stereo not given) as the molecule, how does the Potency read?
**A.** The Potency was “inactive”.

**Q.** With `O=C(O)[C@H](O)[C@@H](O)[C@H](O)[C@H](O)CO` as the molecule, how does the Potency read?
**A.** Its Potency is “inactive”.

**Q.** With `C=C(C)C(=O)OCC(CC)(COC(=O)C(=C)C)COC(=O)C(=C)C` as the molecule, how does the Potency read?
**A.** Its Potency is “inactive”.

**Q.** Which Potency does the source give for `O=C(O)CCCCC1CCSS1` (stereo not given) here?
**A.** The Potency was “inactive”.

**Q.** With `O=C1NS(=O)(=O)c2ccccc21` as the molecule, how does the Potency read?
**A.** The Potency was “inactive”.
